Measured values from PubChem BioAssay (EPA / NIEHS).
Activity calls are given as the source filed them. How the source made its calls: active means hit-call score of the fitted dose curve at least 0.9, where 1 is the maximum; inactive means score below 0.9.

Read-out: solute carrier (SLC22A1), SLC22A1 (gene 6580)
Assay: LTEA_HepaRG_SLC22A1: Life Technologies and Expression Analysis (LTEA) Assay for solute carrier (SLC22A1) using HepaRG (AID 2283524);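 on AC50: differentiated human HepaRG liver cells in serum-free induction medium; TaqMan qRT-PCR normalized to ACTB GAPDH and POLR2A housekeeping genes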
Conditions: mRNA level, 48 h; actives raise or lower the signal
Procedure, shortened: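 Transcript level of SLC22A1 quantified by qRT-PCR (normalized to three housekeeping genes) after 48 h chemical exposure of HepaRG cells, eight concentrations up to 100 µM, half-log steps, 0.5% DMSO vehicle. Gain or loss relative to DMSO fitted bidirectionally.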

SMILES	outcome	AC50
NC(=Nc1ccccc1)Nc1ccccc1	inactive	
CC(COCC(C)OC(=O)c1ccccc1)OC(=O)c1ccccc1 (stereo unspecified)	inactive	
CCCCCCCCCCCCCCOS(=O)(=O)O		80.6 µM (active)
CC(C)NCC(O)c1ccc(O)c(O)c1 (stereo unspecified)		0.209 µM (active)
CC(C)(O)c1ccc(CNC(=O)c2cccnc2Oc2ccc(F)cc2)cc1	inactive	
CC(C)(C)c1ccccc1	inactive	
COC(=O)[C@H]1[C@H]2C[C@@H]3c4[nH]c5cc(OC)ccc5c4CCN3C[C@H]2C[C@@H](OC(=O)c2cc(OC)c(OC)c(OC)c2)[C@@H]1OC		52.8 µM (active)
CN(C)C(=O)NC1(c2ccccc2)CCN(CC[C@@]2(c3ccc(F)c(F)c3)CN(C(=O)c3ccccc3)CCO2)CC1		9.33 µM (active)
CC(=O)O	inactive	
C/C=C/C=C/C(=O)O	inactive	
CC(N)=O	inactive	
CCc1nc(N)nc(N)c1-c1ccc(Cl)cc1		21.1 µM (active)
O=C(Oc1ccccc1)c1cccc(C(=O)Oc2ccccc2)c1	inactive	
CCCC[C@H]1CN(CC2CCOCC2)C(=O)OC12CCN(C1(C)CCN(C(=O)c3c(C)ncnc3C)CC1)CC2	inactive	
CC(C)c1cccc(C(C)C)c1NC(=O)NS(=O)(=O)c1cc(C(C)(C)O)co1	inactive	
O=C1O[C@H]([C@H](O)CO)C(O)=C1O	inactive	
Oc1ccccc1O	inactive	
O=Cc1ccccc1C=O	inactive	
Cc1cn([C@H]2C=C[C@@H](CO)O2)c(=O)[nH]c1=O	inactive	
CN(C)C(=O)NC1(c2ccccc2)CCN(CCC[C@]2(c3ccc(Cl)c(Cl)c3)CCCN(C(=O)c3ccccc3)C2)CC1		23.8 µM (active)
NC1CCCCC1	inactive	
O=C(NS(=O)(=O)/C=C/c1cccs1)c1ccc(F)cc1Br	inactive	
O=C1NC(=O)C(c2ccccc2)(c2ccccc2)N1	inactive	
S=c1[nH]c2ccccc2s1	inactive	
CCCCCCCCCC[N+](C)(C)[O-]	inactive	
CC(=O)CC(c1ccccc1)c1c(O)c2ccccc2oc1=O (stereo unspecified)	inactive	

Read-out: Pyruvate Dehydrogenase Kinase 4 (PDK4), PDK4 (gene 5166)
Assay: LTEA_HepaRG_PDK4: Life Technologies and Expression Analysis (LTEA) Assay for Pyruvate Dehydrogenase Kinase 4 (PDK4) using HepaRG (AID 2283525)
Conditions: mRNA level, 48 h; actives raise or lower the signal
Procedure, shortened: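 Readout is qRT-PCR of PDK4 transcript, normalized to three housekeeping genes, with bidirectional fitting against 0.5% DMSO vehicle. Differentiated HepaRG cells were treated 48 h in serum-free induction medium, duplicate wells, eight-point half-log series topping at 100 uM.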

SMILES	outcome	AC50
NC(=Nc1ccccc1)Nc1ccccc1	inactive	
CC(COCC(C)OC(=O)c1ccccc1)OC(=O)c1ccccc1 (stereo unspecified)	inactive	
CCCCCCCCCCCCCCOS(=O)(=O)O		49.6 µM (active)
CC(C)NCC(O)c1ccc(O)c(O)c1 (stereo unspecified)	inactive	
CC(C)(O)c1ccc(CNC(=O)c2cccnc2Oc2ccc(F)cc2)cc1	inactive	
CC(C)(C)c1ccccc1	inactive	
COC(=O)[C@H]1[C@H]2C[C@@H]3c4[nH]c5cc(OC)ccc5c4CCN3C[C@H]2C[C@@H](OC(=O)c2cc(OC)c(OC)c(OC)c2)[C@@H]1OC	inactive	
COc1ccc(C(=O)Nc2nc3ccccc3c(NCc3ccccc3)c2C#N)cc1	inactive	
CN(C)C(=O)NC1(c2ccccc2)CCN(CC[C@@]2(c3ccc(F)c(F)c3)CN(C(=O)c3ccccc3)CCO2)CC1		21.1 µM (active)
CC(=O)O	inactive	
C/C=C/C=C/C(=O)O	inactive	
CC(N)=O	inactive	
CCc1cc(C2=C(C(=O)O)N(c3ccccc3C(F)(F)F)S(=O)(=O)c3ccccc32)cc2c1OCO2		50 µM (active)
Nc1nc(=S)c2[nH]cnc2[nH]1	inactive	
CCc1nc(N)nc(N)c1-c1ccc(Cl)cc1		50 µM (active)
O=C(Oc1ccccc1)c1cccc(C(=O)Oc2ccccc2)c1	inactive	
CCCC[C@H]1CN(CC2CCOCC2)C(=O)OC12CCN(C1(C)CCN(C(=O)c3c(C)ncnc3C)CC1)CC2	inactive	
CC(C)c1cccc(C(C)C)c1NC(=O)NS(=O)(=O)c1cc(C(C)(C)O)co1	inactive	
O=C1c2c(O)cccc2Cc2cccc(O)c21	inactive	
Oc1ccccc1O	inactive	
O=Cc1ccccc1C=O	inactive	
Cc1cn([C@H]2C=C[C@@H](CO)O2)c(=O)[nH]c1=O	inactive	
CN(C)C(=O)NC1(c2ccccc2)CCN(CCC[C@]2(c3ccc(Cl)c(Cl)c3)CCCN(C(=O)c3ccccc3)C2)CC1		19.2 µM (active)
NC1CCCCC1	inactive	
O=C(NS(=O)(=O)/C=C/c1cccs1)c1ccc(F)cc1Br	inactive	
O=C1NC(=O)C(c2ccccc2)(c2ccccc2)N1	inactive	
S=c1[nH]c2ccccc2s1	inactive	
CCCCCCCCCC[N+](C)(C)[O-]	inactive	
CC(=O)CC(c1ccccc1)c1c(O)c2ccccc2oc1=O (stereo unspecified)	inactive	

Read-out: NAD(P)H dehydrogenase [quinone] 1 (NQO1), NQO1 (gene 1728)
Assay: LTEA_HepaRG_NQO1: Life Technologies and Expression Analysis (LTEA) Assay for NAD(P)H dehydrogenase [quinone] 1 (NQO1) using HepaRG (AID 2283526)
Conditions: mRNA level, 48 h; actives raise or lower the signal
Procedure, shortened: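 In this assay, gene expression is read by qRT-PCR after 48 h exposure of HepaRG cells to eight concentrations (max 100 uM, half-log) in 0.5% DMSO. Each chemical runs in duplicate, and activity is scored relative to vehicle.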

SMILES	outcome
NC(=Nc1ccccc1)Nc1ccccc1	inactive
CC(C)(O)c1ccc(CNC(=O)c2cccnc2Oc2ccc(F)cc2)cc1	inactive
COC(=O)[C@H]1[C@H]2C[C@@H]3c4[nH]c5cc(OC)ccc5c4CCN3C[C@H]2C[C@@H](OC(=O)c2cc(OC)c(OC)c(OC)c2)[C@@H]1OC	inactive
COc1ccc(C(=O)Nc2nc3ccccc3c(NCc3ccccc3)c2C#N)cc1	inactive
CC(=O)O	inactive
C/C=C/C=C/C(=O)O	inactive
CC(N)=O	inactive
CCc1cc(C2=C(C(=O)O)N(c3ccccc3C(F)(F)F)S(=O)(=O)c3ccccc32)cc2c1OCO2	inactive
CCc1nc(N)nc(N)c1-c1ccc(Cl)cc1	inactive
CCCC[C@H]1CN(CC2CCOCC2)C(=O)OC12CCN(C1(C)CCN(C(=O)c3c(C)ncnc3C)CC1)CC2	inactive
CC(C)c1cccc(C(C)C)c1NC(=O)NS(=O)(=O)c1cc(C(C)(C)O)co1	inactive
O=C1c2c(O)cccc2Cc2cccc(O)c21	inactive
O=C1O[C@H]([C@H](O)CO)C(O)=C1O	inactive
O=Cc1ccccc1C=O	inactive
O=C(NS(=O)(=O)/C=C/c1cccs1)c1ccc(F)cc1Br	inactive
S=c1[nH]c2ccccc2s1	inactive
